According to PubChem BioAssay:
A number with no mark means an inactive call. The rule behind the calls is not given here.

Target: Lethal factor (Bacillus anthracis) (UniProt P15917)
Test: Bacillus anthracis lethal factor inhibition, microsphere flow cytometry protease assay, validation at 10 µM (AID 588461)
Settings: multiplex microsphere protease cleavage assay, hits give high values

Compound	inhibition [%]
c1ccc(SSc2ccccc2)cc1	-8.9
COCc1cc(=O)[nH]c(/N=C(\N)Nc2ccc(Oc3ccccc3)cc2)n1	5.6
CCNC(=S)N1CCN(CCN2C(=O)c3cccc4cccc(c34)C2=O)CC1	10.2
O=C(O)COc1ccc2occ(C(=O)c3ccccc3)c2c1	4.6
O=c1[nH]c(=O)n([C@H]2C[C@H](O)[C@@H](CO)O2)cc1F	1.1
O=C(/C=C/c1ccc(F)cc1)N1CC[C@@]2(O)CCCC[C@H]2C1	5.2
O=C(c1cccc2ccccc12)C1CCCN(C(=O)CCN2CCCO2)C1 (stereo not drawn)	2.5
CC1(C)C(=O)OC(c2cccs2)C2(CCCCC2)C1=O (stereo not drawn)	-6.2
CN(Cc1c(C(=O)N(C)Cc2ccccc2)nc2ccccn12)CC1Cc2ccccc2O1 (stereo not drawn)	-5.9
CC(C)COCC(CN(Cc1ccccc1)c1ccccc1)N1CCCC1 (stereo not drawn)	-2
CCC(=O)Oc1ccc(C(=O)Nc2ccc([N+](=O)[O-])cc2)cc1	-3.6
N=c1ccn(CC(=O)NC(N)=O)c2ccccc12	3.1
COC(=O)C1=C(C)NC(C)=C(C(=O)OCCN(C)Cc2ccccc2)C1c1cccc([N+](=O)[O-])c1 (stereo not drawn)	-3.7
CCOC(=O)C1NN=C(C(=O)c2ccccc2)C1c1ccc(Cl)cc1 (stereo not drawn)	3.2
COC(=O)CSc1nc2ccc(N)cc2s1	1.5
CC(C)(C)n1c(=O)[nH]c2c(c1=O)CCC2	-3.9
CNCCCN1c2ccccc2CCc2ccccc21	3.8
Cc1ccc(S(=O)(=O)N[C@@H](Cc2ccccc2)C(=O)CCl)cc1	3.4
COc1ccc(-c2cc(=O)oc3c(C)c(O)c(CN(C)C)cc23)cc1	-2.1
N#C/C(=C\c1ccc(O)c(O)c1)C(=O)NCCCc1ccccc1	-2.8
Cc1ccc(P(=O)(CSC(=N)N)c2ccc(C)cc2)cc1	-7.5
CCc1cc2c(=O)c(-c3nc4ccccc4n3C)coc2c(CN2CCN(C)CC2)c1O	-2.8
Cn1nnnc1SCC1=C(C(=O)O)N2C(=O)[C@@H](NC(=O)[C@H](O)c3ccccc3)[C@H]2SC1	1.9
